Measured values reported in PubChem BioAssay (NCATS).
Inconclusive results are not listed. Activity calls are given as the source filed them. Calls follow the shape of the dose curve; as a rule, active = well fitted curve in the direction sought with a large enough effect; inconclusive = small, poorly fitted or top-dose-only effect, or another doubt; inactive = no such curve, though single readings can be large; an effect the other way counts as inactive or inconclusive.

Columns and labels:
HaCat [1] = assay: Cytotoxic Profiling of Annotated Libraries Using Quantitative High-Throughput Screening (AID 1296008); details: Five cell lines viability, CellTiter-Glo ATP luminescence, 48-72 h; max response: hits give low values; also: nearly all actives have a fitted effect of over 60% in size; also: potency is read from the fitted curve at half-maximal effect; as to max response: % is scaled to controls: 0 for no effect and ±100 for the full control effect
Outline: (§1)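 Cytotoxicity was measured as CellTiter-Glo ATP luminescence, read after 10 min at room temperature. Compound treatment of the cells lasted 48 or 72 hr at 37 degrees Celsius in a qHTS format.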

KB-3-1 = assay: as above; details: Five cell lines viability, CellTiter-Glo ATP luminescence, 48-72 h; max response: hits give low values
Outline: as §1

C33A = assay: Primary qHTS to identify gynecologic anti-cancer compounds using libraries of approved drugs and bioactive compounds (AID 1345084); details: Gynecologic cancer cell panel viability, ATPlite luminescence, 48 h; series mostly up to 57.5 µM; also: % is scaled to controls: 0 for no effect and ±100 for the full control effect; nearly all actives have a fitted effect of over 55% in size
Outline: (§2)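 Five-point cytotoxicity, 48 h drug exposure at 37 C, 5% CO2, on cells seeded 16 h beforehand. ATP content read by ATPlite luminescence.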

CAOV3 = assay: as above; details: Gynecologic cancer cell panel viability, ATPlite luminescence, 48 h; series mostly up to 57.5 µM
Outline: as §2

CASKI = assay: as above; details: Gynecologic cancer cell panel viability, ATPlite luminescence, 48 h; series mostly up to 57.5 µM
Outline: as §2

Hek293T = assay: as above; details: Gynecologic cancer cell panel viability, ATPlite luminescence, 48 h, control line for the selectivity index; series mostly up to 57.5 µM
Outline: as §2

JEG-3 = assay: as above; details: Gynecologic cancer cell panel viability, ATPlite luminescence, 48 h; series mostly up to 57.5 µM
Outline: as §2

OV90 = assay: as above; details: Gynecologic cancer cell panel viability, ATPlite luminescence, 48 h; series mostly up to 57.5 µM
Outline: as §2

NIH3T3 [2] = assay: Cytotoxic Profiling of Annotated Libraries Using Quantitative High-Throughput Screening (AID 1296008); details: Five cell lines viability, CellTiter-Glo ATP luminescence, 48-72 h; max response: hits give low values; also: nearly all actives have a fitted effect of over 60% in size; also: potency is read from the fitted curve at half-maximal effect; as to max response: % is scaled to controls: 0 for no effect and ±100 for the full control effect
Outline: as §1

Es-2 = assay: Primary qHTS to identify gynecologic anti-cancer compounds using libraries of approved drugs and bioactive compounds (AID 1345084); details: Gynecologic cancer cell panel viability, ATPlite luminescence, 48 h; series mostly up to 57.5 µM; also: % is scaled to controls: 0 for no effect and ±100 for the full control effect; nearly all actives have a fitted effect of over 55% in size
Outline: as §2

HeLa = assay: as above; details: Gynecologic cancer cell panel viability, ATPlite luminescence, 48 h; series mostly up to 57.5 µM
Outline: as §2

HACAT [3] = assay: qHTS assay to identify novel small-molecules to repurpose for Merkel cell carcinoma treatment (AID 1296009); details: MCC and control cell lines, CellTiter-Glo viability, 72 h; at 44.8 µM (top of the series) unless noted; also: nearly all actives have a fitted effect of over 60% in size
Outline: (§3)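 After compound transfer in DMSO, plates were kept 72 hr at 37 degree celsius. Luminescent ATP signal from CellTiter-Glo served as viability measure, normalized against DMSO and no-cell controls.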

NIH3T3 [4] = assay: as above; details: MCC and control cell lines, CellTiter-Glo viability, 72 h; series mostly up to 44.8 µM
Outline: as §3

CC#C[C@@H](CC(=O)O)c1ccc(OCc2cccc(-c3ccc(C(F)(F)F)cc3)c2)cc1
inactive: max response (HaCat [1]) -75.8% | max response (KB-3-1) -14.7% | Potency (C33A) | Potency (CAOV3) | Potency (CASKI) | Potency (Hek293T) | Potency (JEG-3) | Potency (OV90)

COc1cc(/C=C/C(=O)NCCn2c(C(F)(F)F)cc3ccccc32)cc(OC)c1OC
inactive: max response (HaCat [1]) -29.1% | max response (NIH3T3 [2]) -23.8% | Potency (C33A) | Potency (CAOV3) | Potency (CASKI) | Potency (Es-2) | Potency (HeLa) | Potency (Hek293T) | Potency (JEG-3) | Potency (OV90)

CC(C)(O)C(=O)N1CCN(c2ccc(C(F)(F)F)c(C3=C(c4c[nH]c5ccccc45)C(=O)NC3=O)c2)CC1
inactive: outcome (HaCat [1]) | max response (NIH3T3 [2]) -9.17% | outcome (HACAT [3]) | Potency (CAOV3) | Potency (CASKI) | Potency (Es-2) | Potency (Hek293T) | Potency (OV90)

COC1C(O)C(OC2CCC3(C)C(CCC45CCC6C7(COC(=O)C7)OC4(O)C6(C)CCC35)C2)OC(C)C1OC1OC(CO)C(OC2OC(CO)C(O)C(O)C2O)C(O)C1O (stereo not drawn)
inactive: outcome (HaCat [1]) | max response (NIH3T3 [2]) 1.1% | outcome (HACAT [3]) inactive [at 9.27 µM] | activity change, negative = cytotoxicity (CAOV3) 5.13% [at 11.6 µM] | activity change, negative = cytotoxicity (CASKI) 22.8% [at 11.6 µM] | activity change, negative = cytotoxicity (HeLa) -19.8% [at 11.6 µM] | activity change, negative = cytotoxicity (OV90) -0.158% [at 11.6 µM]

CC(=O)O[C@H]1CC2C(COC(=O)CC(C)C)=CO[C@@H](OC(=O)CC(C)C)C2[C@]12CO2 (stereo partly drawn)
inactive: max response (HaCat [1]) -12.1% | outcome (NIH3T3 [2]) | Potency (NIH3T3 [4]) | Potency (C33A) | Potency (Es-2) | Potency (HeLa) | Potency (Hek293T) | Potency (JEG-3) | Potency (OV90)

O=c1[nH]c2cccc(N3CCN(Cc4ccc(-c5ccccc5)cc4)CC3)c2o1
inactive: max response (HaCat [1]) -18.1% | max response (KB-3-1) -24.1% | Potency (C33A) | Potency (CASKI) | Potency (Es-2) | Potency (HeLa) | Potency (Hek293T) | Potency (JEG-3) | Potency (OV90)

Cc1cc(C)nc(SCC(=O)Nc2ncc(Cc3cccc4ccccc34)s2)n1
inactive: outcome (HaCat [1]) | max response (NIH3T3 [2]) -0.172% | outcome (HACAT [3]) | Potency (C33A) | Potency (CAOV3) | Potency (CASKI) | Potency (Es-2) | Potency (HeLa) | Potency (Hek293T) | Potency (JEG-3) | Potency (OV90)

C=C1C(=O)O[C@@H]2C[C@@]3(C)C[C@@H](O)C[C@H](C)C3=C[C@H]12
inactive: max response (HaCat [1]) -8.34% | outcome (KB-3-1) | Potency (C33A) | Potency (CAOV3) | Potency (CASKI) | Potency (HeLa) | Potency (Hek293T) | Potency (JEG-3) | Potency (OV90)

C/C=C(\C)C(=O)O[C@H]1C=CC(=O)O[C@H]1/C=C/[C@@H](O)[C@H](C)O
inactive: max response (HaCat [1]) -16.7% | max response (KB-3-1) -19.4% | Potency (C33A) | Potency (CAOV3) | Potency (CASKI) | Potency (HeLa) | Potency (OV90)

COc1ccc(C#Cc2ccc(C(=O)N3CCC[C@@H](CO)C3)cc2)cc1
inactive: max response (HaCat [1]) 1.97% | max response (NIH3T3 [2]) -25.7% | Potency (C33A) | Potency (CAOV3) | Potency (CASKI) | Potency (Es-2) | Potency (HeLa) | Potency (Hek293T) | Potency (JEG-3) | Potency (OV90)

Cc1ccc(S(=O)(=O)N2CCC[C@H]2c2ccc(F)cc2)cc1
inactive: max response (KB-3-1) -12.3% | max response (NIH3T3 [2]) -13.3% | Potency (C33A) | Potency (CAOV3) | Potency (CASKI) | Potency (Es-2) | Potency (HeLa) | Potency (Hek293T) | Potency (JEG-3)

COC1=C(C(=O)O)N2C(=O)[C@@H](NC(=O)[C@H](N)C3=CCC=CC3)[C@H]2SC1
inactive: max response (KB-3-1) -6.73%

N[C@@H](C(=O)N[C@H]1C(=O)N2C(C(=O)O)=C(Cl)CC[C@H]12)c1ccccc1
inactive: max response (KB-3-1) -8.22%

CON=C1C[C@]2(C[C@@H]3C[C@@H](C/C=C(\C)C[C@@H](C)/C=C/C=C4\CO[C@@H]5[C@H](O)C(C)=C[C@@H](C(=O)O3)[C@]45O)O2)O[C@H](/C(C)=C/C(C)C)[C@H]1C
active: Potency (KB-3-1) 20.6 µM

C=C1C(=O)OC2/C=C(\C)CC/C=C(\C)CC(OC(C)=O)C12 (stereo not drawn)
inactive: max response (KB-3-1) 3.33% | Potency (C33A) | Potency (CASKI) | Potency (HeLa) | Potency (Hek293T) | Potency (JEG-3) | Potency (OV90)
active: Potency (NIH3T3 [2]) 23.1 µM

C=C1C(=O)OC2C3=C(C)C(=O)CC3C(C)CC(O)C12 (stereo not drawn)
inactive: max response (KB-3-1) 9.21% | max response (NIH3T3 [2]) -16.4% | Potency (C33A) | Potency (CAOV3) | Potency (CASKI) | Potency (Es-2) | Potency (HeLa) | Potency (Hek293T) | Potency (JEG-3) | Potency (OV90)

CC(CN1c2ccccc2Sc2ccc(S(=O)(=O)N(C)C)cc21)N(C)C (stereo not drawn)
inactive: max response (KB-3-1) -2.65%

O=C(Cn1c(=O)sc2ccc(Cl)cc21)N1CCN(CCO)CC1
inactive: max response (KB-3-1) 2.82%

CCOC(=O)[C@H](CCc1ccccc1)N[C@H]1CCCN2CCC[C@@H](C(=O)O)N2C1=O
inactive: max response (KB-3-1) 1.33%

Cc1cccc(C)c1N(CCCc1cccnc1)C(=O)C(C)N (stereo not drawn)
inactive: max response (KB-3-1) -6.26%

O=P(O)(O)C(O)(Cc1cnc2ccccn12)P(=O)(O)O
inactive: max response (KB-3-1) -1.58%
